37 molecules from PubChem BioAssay (NCI) can be followed below.

Compounds without any hit were thinned out: in the full panel of roughly 79,000, 15% have a hit. Values without a mark were called inactive. Calls of active or inactive are those of the source. Rule as the data show it: active = growth inhibition above about 70%; inactive = the rest.

The nature of experiment [1]: NCI Yeast Anticancer Drug Screen. Data for the rad50 strain (AID 155).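 Also: 0% = growth of vehicle-only cultures of the same strain.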 The conditions noted are these: S. cerevisiae rad50 strain growth inhibition; at 50.0 µM; stronger effect = higher value. The method in brief:
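Relative growth inhibition (compound vs vehicle) was measured in yeast with a defined repair-gene alteration.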

Experiment [2] can be described thus: NCI Yeast Anticancer Drug Screen. Data for the mec2-1 strain (AID 157). The conditions noted are these: S. cerevisiae mec2-1 strain, at 50.0 µM, stronger effect = higher value. An outline of the steps: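 Using mec2-1 yeast: add compound, measure growth, express inhibition versus vehicle-treated cultures.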
Experiment [3] can be described thus: NCI Yeast Anticancer Drug Screen. Data for the sgs1 mgt1 strain (AID 161).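 Also: 0% = growth of cultures given vehicle only.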 The conditions noted are these: S. cerevisiae sgs1 mgt1 strain, at 50.0 µM, stronger effect = higher value. An outline of the steps:
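Compounds are added to genetically altered yeast, and growth is compared with cultures given vehicle alone to give percent inhibition.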

The nature of experiment [4]: NCI Yeast Anticancer Drug Screen. Data for the cln2 rad14 strain (AID 165).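 Also: 0% = growth equal to vehicle treated cultures.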 Particulars: S. cerevisiae cln2 rad14 strain, at 50.0 µM, stronger effect = higher value. An outline of the steps: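 Yeast strain cln2 rad14, bearing defects in cell cycle control and DNA repair, serves as the test system; values reflect growth inhibition compared with vehicle.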
The nature of experiment [5]: NCI Yeast Anticancer Drug Screen. Data for the bub3 strain (AID 167). The conditions noted are these: S. cerevisiae bub3 mutant strain, at 50.0 µM, stronger effect = higher value. An outline of the steps: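 Screening used yeast with an engineered genetic alteration affecting cell cycle control. Compound-exposed cultures were compared with vehicle cultures, and reduced growth was taken as inhibition.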

A short description of experiment [6]: NCI Yeast Anticancer Drug Screen. Data for the mlh1 rad18 strain (AID 175). Particulars: S. cerevisiae mlh1 rad18 strain growth inhibition; at 50.0 µM; stronger effect = higher value. An outline of the steps: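 Steps: expose repair-defective yeast to compound; measure growth; express inhibition against vehicle-treated controls.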

Turning to `COC(=O)c1ccccc1N=Cc1cc(Cl)ccc1O`, the growth inhibition in experiment [1] is 21.5%; in experiment [2] it was 23.1%; in experiment [3] it was 35.9%; in experiment [4] it was 6.1%; in experiment [5] it was 19.6%; in experiment [6], 88.2% (active).
With `CC(=O)CC(=O)Nc1cc(C(F)(F)F)ccc1Cl`, the growth inhibition is 15.4% in experiment [1]; -25.6% in experiment [2]; -19.1% in experiment [3]; -0.3% in experiment [4]; -6.25% in experiment [5]; 3.05% in experiment [6].
`COC(=O)C(Br)C(Br)c1ccc(OC)c(OC)c1` (configuration not stated): the growth inhibition in experiment [1] is -5.15%; in experiment [2], -9.8%; in experiment [3], 13.3%; in experiment [4] it was -30.6%; in experiment [5] it was 22.9%; in experiment [6] it was 16.2%.
As to `CC(=O)c1c2c(cc3c1CCC3)CCC2`, the growth inhibition in experiment [1] was -15.4%; in experiment [2] it was -47.2%; in experiment [3] it was -20.1%; in experiment [4], -26%; in experiment [5], -21.7%; in experiment [6], -0.8%.
`COc1cc2c(cc1O)C1Cc3cc(O)c(OC)cc3C(C2)N1C` (configuration not stated): the growth inhibition in experiment [1] is -29.8%; in experiment [2], -12.7%; in experiment [3] it was -30.2%; in experiment [4] it was 3.1%; in experiment [5] it was -25.6%; in experiment [6], -22.1%.
Regarding `C[N+](C)(C)CCCSc1nc2ccccc2[nH]1`, the growth inhibition in experiment [1] is 9.6%; in experiment [2], -7.15%; in experiment [3], -52%; in experiment [4] it was -30.9%; in experiment [5], -24.4%; in experiment [6], -15.5%.
Take `N#C/C(=C\c1cccc(N)c1)c1ccccc1`: the growth inhibition is 45.4% in experiment [1]; 57.9% in experiment [2]; 73.7% (active) in experiment [3]; 30.1% in experiment [4]; 88% (active) in experiment [5]; 80% (active) in experiment [6].
`COC(=O)C(C)(C)c1ccccc1C(C)(C)C(=O)OC`: the growth inhibition in experiment [1] is -5.85%; in experiment [2] it was 6.05%; in experiment [3] it was -1.4%; in experiment [4], -7.95%; in experiment [5], 9.35%; in experiment [6] it was 3.9%.
As to `Cc1cc(=O)[nH]c2cc(O)c(C(=O)O)cc12`, the growth inhibition in experiment [1] is -2.95%; in experiment [2] it was 3.7%; in experiment [3], -0.3%; in experiment [4] it was -54.5%; in experiment [5], 1.6%; in experiment [6], -8.15%.
Turning to `CCN(CC)CCCC(C)Nc1cc(C)c2nc(C)cc(C)c2c1C` (configuration not stated), the growth inhibition in experiment [1] is -22.1%; in experiment [2], 9.45%; in experiment [3], 17%; in experiment [4], -13%; in experiment [5], 3.4%; in experiment [6], -18.6%.
For `CCC(CC)C(=O)NC(=O)NC(N)=O`, the growth inhibition in experiment [1] was 2.7%; in experiment [2], 1.4%; in experiment [3], 3.35%; in experiment [4] it was -4.7%; in experiment [5], 6.55%; in experiment [6] it was -3.55%.
In the case of `CC(C)c1ccc(/C(O)=C/C(=O)C(=O)/C=C(/O)c2ccc(C(C)C)cc2)cc1`, the growth inhibition in experiment [1] is 31.4%; in experiment [2], 2.25%; in experiment [3], 1.25%; in experiment [4], 9.6%; in experiment [5], 2.5%; in experiment [6], 10.7%.
Regarding `CCOC(=O)C(C(C)=O)C(c1ccc(N(C)C)cc1)C(C(C)=O)C(=O)OCC` (configuration not stated), the growth inhibition is 8.75% in experiment [1]; -7% in experiment [2]; 7.75% in experiment [3]; -6.2% in experiment [4]; -4% in experiment [5]; 9.45% in experiment [6].
As to `COc1ccc(C(=O)c2ccccc2)cc1OC`, the growth inhibition is 2.95% in experiment [1]; 13.8% in experiment [2]; -4.25% in experiment [3]; -21.4% in experiment [4]; -1.2% in experiment [5]; -7.85% in experiment [6].
Consider `Cc1ccc(Cc2cc(=O)[nH]c(=O)[nH]2)cc1`, for which the growth inhibition in experiment [1] was 0.2%; in experiment [2], -8.25%; in experiment [3], -13.2%; in experiment [4], -76.5%; in experiment [5], 2.7%; in experiment [6], 5.4%.
Consider `Nc1c(N=Nc2ccc(S(=O)(=O)O)cc2)cc2c3c(cccc13)CC2`, for which the growth inhibition was 11.3% in experiment [1]; 2.35% in experiment [2]; 20.6% in experiment [3]; 8.65% in experiment [4]; -39.5% in experiment [5]; 2.4% in experiment [6].
As to `O=C1c2cc([N+](=O)[O-])ccc2-c2c(I)cccc21`, the growth inhibition in experiment [1] was 4.25%; in experiment [2], 2.7%; in experiment [3] it was -5.35%; in experiment [4] it was 5.75%; in experiment [5], -9.25%; in experiment [6] it was -6.45%.
As for `OCC(O)C(O)C(O)C(SCc1ccccc1)SCc1ccccc1` (configuration not stated), the growth inhibition in experiment [1] is 3.9%; in experiment [2] it was -7.85%; in experiment [3], -20.4%; in experiment [4] it was -4.8%; in experiment [5], -6.2%; in experiment [6], -12.6%.
Consider `O=C(O)c1cccc2c1C(=O)c1c(O)cccc1C2=O`, for which the growth inhibition is 35.9% in experiment [1]; 19.9% in experiment [2]; 42.4% in experiment [3]; 25.9% in experiment [4]; 13.2% in experiment [5]; 30.2% in experiment [6].
As for `O=C(O)c1ccccc1/C=N\NC1=NCCCCN1`, the growth inhibition is -34.2% in experiment [1]; -10.3% in experiment [2]; -31.4% in experiment [3]; 20.2% in experiment [4]; -27.6% in experiment [5]; -18.4% in experiment [6].
`CC(=Nc1ccccc1)NO`: the growth inhibition in experiment [1] was 1.9%; in experiment [2] it was 14%; in experiment [3], 3.7%; in experiment [4], 3.5%; in experiment [5] it was -8.1%; in experiment [6], 2.1%.
`NC(=O)/C=C/c1ccc([N+](=O)[O-])cc1`: the growth inhibition is 33% in experiment [1]; -6.85% in experiment [2]; -9% in experiment [3]; -74% in experiment [4]; 4.6% in experiment [5]; -3.4% in experiment [6].
Consider `Oc1cc2cc(-c3ccccc3)[nH]c2c2ccccc12`, for which the growth inhibition is -11.1% in experiment [1]; -5.25% in experiment [2]; -1.3% in experiment [3]; 18.8% in experiment [4]; -2.1% in experiment [5]; 1.3% in experiment [6].
In the case of `COc1cc(C2c3cc4c(cc3[C@@H](OC3OC5CO[C@@H](C)OC5C(O)C3O)[C@H]3COC(=O)C23)OCO4)cc(OC)c1OC` (some centres not stated), the growth inhibition in experiment [1] is 2.4%; in experiment [2] it was -36.1%; in experiment [3], -21.9%; in experiment [4], 12.4%; in experiment [5], -16.7%; in experiment [6], -83.5%.
For the molecule `O=S(=O)(SC1=NCCN1)c1ccc2ccccc2c1`, the growth inhibition was -2.75% in experiment [1]; -5.15% in experiment [2]; -15.1% in experiment [3]; 6.65% in experiment [4]; -3% in experiment [5]; -41.5% in experiment [6].
Turning to `CCCCCCCCCCCCCCCc1cc(=O)n(-c2ccc(NC(C)=O)cc2)n1C`, the growth inhibition in experiment [1] is -2%; in experiment [2], -23.8%; in experiment [3], -12.6%; in experiment [4], 3.1%; in experiment [5], -1%; in experiment [6] it was -9.7%.
Take `CN(C)c1ccc([O-])cc1.CN(C)c1ccc([O-])cc1.CN(C)c1ccc([O-])cc1.CN(C)c1ccc([O-])cc1.[Ti+4]`: the growth inhibition in experiment [1] is 26.9%; in experiment [2], -19.4%; in experiment [3], 4.65%; in experiment [4], 19.3%; in experiment [5] it was 4.95%; in experiment [6] it was -2.6%.
`O=C1CSC(c2ccccc2C(F)(F)F)N1c1nncs1` (configuration not stated): the growth inhibition in experiment [1] is 18.4%; in experiment [2], 1%; in experiment [3] it was 11.6%; in experiment [4], -46%; in experiment [5] it was -39.2%; in experiment [6], 9.8%.
Consider `CC1=CC(=C(c2cc(C)c(O)c(C(=O)O)c2)c2cc(C)c(O)c(C(=O)O)c2)C=C(C(=O)O)C1=O`, for which the growth inhibition was -2.3% in experiment [1]; -28.1% in experiment [2]; -8.5% in experiment [3]; 2.3% in experiment [4]; 8.8% in experiment [5]; 7.3% in experiment [6].
As for `CCCCSCC(O)c1ccccc1` (configuration not stated), the growth inhibition is -8.85% in experiment [1]; -19.1% in experiment [2]; -24.5% in experiment [3]; -44.1% in experiment [4]; 9% in experiment [5]; -2.2% in experiment [6].
Consider `COC(=O)c1nc(N)nc(C(=O)OC)c1C(=O)C(C)C`, for which the growth inhibition is 5.4% in experiment [1]; -10.7% in experiment [2]; -24.9% in experiment [3]; -13.4% in experiment [4]; -29% in experiment [5]; -1% in experiment [6].
Take `O=C(NC/C(Cl)=C/Cl)Nc1cccc2c1CCCC2`: the growth inhibition in experiment [1] was -5.5%; in experiment [2], -13.2%; in experiment [3] it was 19.8%; in experiment [4], -10.8%; in experiment [5], 22%; in experiment [6], 3.6%.
Regarding `Cc1cc(=O)[nH]c(-n2[nH]c(C)c(CCO)c2=O)n1`, the growth inhibition in experiment [1] was -13.3%; in experiment [2], -17.2%; in experiment [3] it was 14.8%; in experiment [4], 19.9%; in experiment [5], -5.9%; in experiment [6] it was 18.4%.
In the case of `c1ccc2nc3c(nc2c1)sc1nc2ccccc2n13`, the growth inhibition in experiment [1] is 9.65%; in experiment [2], 3.4%; in experiment [3] it was -11.9%; in experiment [4] it was 10.9%; in experiment [5], 8.3%; in experiment [6], 17.1%.
Take `CCCCCCCCCCCCCCOc1ccc(OCCCCCCCCC)cc1`: the growth inhibition in experiment [1] is 38.4%; in experiment [2] it was -14.9%; in experiment [3], 24.1%; in experiment [4], -13.8%; in experiment [5], 3.4%; in experiment [6], -13.9%.
For `COc1ccc2c(c1OC)Oc1c(OC)ccc3c1C(C2)N(C)C[C@@H]3O` (some centres not stated), the growth inhibition in experiment [1] is 10.1%; in experiment [2], 3.25%; in experiment [3], -7.6%; in experiment [4] it was -0.6%; in experiment [5], 26.1%; in experiment [6], -5.5%.
With `CCCNC(=O)Cn1c(C)cc2ccccc21`, the growth inhibition in experiment [1] was 6.55%; in experiment [2] it was 6.25%; in experiment [3], 26.2%; in experiment [4], 22.7%; in experiment [5], 15.4%; in experiment [6] it was -82.5%.
